From PubChem BioAssay (EPA / NIEHS)
Results filed as inconclusive are left out. The source holds several records for some structures; these can differ, active in one and inactive in another. Activity calls are given as the source filed them. Rule for the calls, unless noted: active = hit-call score of the fitted dose curve at least 0.9, where 1 is the maximum; inactive = score below 0.9.

Tests used:
[1] = read-out: succinate dehydrogenase complex iron sulfur subunit B (SDHB), SDHB (gene 6390); test: LTEA_HepaRG_SDHB: Life Technologies and Expression Analysis (LTEA) Assay for succinate dehydrogenase complex iron sulfur subunit B (SDHB) using HepaRG (AID 2283528); conditions: mRNA level, 48 h; actives raise or lower the signal
Method in brief: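 SDHB transcript level read by TaqMan qRT-PCR, housekeeping-normalised (ACTB, GAPDH, POLR2A), after 48 h chemical treatment of plated HepaRG cells; eight concentrations top 100 uM, half-log steps, 0.5% DMSO, duplicates; fitted both directions against DMSO.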

[2] = read-out: Signal transducer and activator of transcription 3 (Homo sapiens) (UniProt P40763); test: LTEA_HepaRG_STAT3: Life Technologies and Expression Analysis (LTEA) Assay for Signal transducer and activator of transcription (STAT3) using HepaRG (AID 2283529); conditions: mRNA level, 48 h; actives raise or lower the signal
Method in brief: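 Differentiated HepaRG cells, serum-free induction medium, dosed 48 h in duplicate, 8 half-log concentrations from 100 uM in 0.5% DMSO. STAT3 mRNA by qRT-PCR, normalised to ACTB, GAPDH, POLR2A; bidirectional fit versus DMSO.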

[3] = read-out: solute carrier (SLCO1B1), SLCO1B1 (gene 10599); test: LTEA_HepaRG_SLCO1B1: Life Technologies and Expression Analysis (LTEA) Assay for solute carrier (SLCO1B1) using HepaRG (AID 2283530); conditions: mRNA level, 48 h; actives raise or lower the signal
Method in brief: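 SLCO1B1 transcript levels were quantified by TaqMan qRT-PCR using three housekeeping genes for normalization. This followed 48 h chemical exposure (100 uM top, half-log, 8 points, 0.5% DMSO) of HepaRG liver cells, with gain or loss fitted relative to DMSO.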

[4] = read-out: Transforming Growth Factor (TGFA), TGFA (gene 7039); test: LTEA_HepaRG_TGFA: Life Technologies and Expression Analysis (LTEA) Assay for Transforming Growth Factor (TGFA) using HepaRG (AID 2283532); conditions: mRNA level, 48 h; actives raise or lower the signal
Method in brief: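 Differentiated HepaRG cells exposed 48 hours in serum-free induction medium, 0.5% DMSO vehicle, 8-point half-log series from 100 uM, in duplicate. TGFA mRNA by TaqMan qRT-PCR, normalised to ACTB, GAPDH, POLR2A; bidirectional fit versus DMSO.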

TIMP1, TIMP1 (gene 7076) = test: LTEA_HepaRG_TIMP1: Life Technologies and Expression Analysis (LTEA) Assay for TIMP1 using HepaRG (AID 2283534); conditions: mRNA level, 48 h; actives raise or lower the signal
Method in brief: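 Bidirectional change in TIMP1 transcript versus 0.5% DMSO, measured by TaqMan qRT-PCR with three housekeeping genes for normalization. HepaRG human liver cells dosed 48 h in duplicate, top concentration 100 uM with half-log dilutions.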

[5] = read-out: Tumor necrosis factor receptor 1 (TNFRSF1A), TNFRSF1A (gene 7132); test: LTEA_HepaRG_TNFRSF1A: Life Technologies and Expression Analysis (LTEA) Assay for Tumor necrosis factor receptor 1 (TNFRSF1A) using HepaRG (AID 2283535); conditions: mRNA level, 48 h; actives raise or lower the signal
Method in brief: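 mRNA measured by qRT-PCR (TaqMan, Fluidigm arrays) against ACTB/GAPDH/POLR2A housekeepers after 48 h chemical exposure of HepaRG cells. Top concentration 100 uM, half-log 8-point series, duplicates; vehicle 0.5% DMSO, both fit directions.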

[6] = read-out: Thyroid Hormone Responsive (THRSP), THRSP (gene 7069); test: LTEA_HepaRG_THRSP: Life Technologies and Expression Analysis (LTEA) Assay for Thyroid Hormone Responsive (THRSP) using HepaRG (AID 2283536); conditions: mRNA level, 48 h; actives raise or lower the signal
Method in brief: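 Differentiated HepaRG cells treated 48 h in serum-free induction medium with 8 half-log concentrations up to 100 uM (0.5% DMSO), duplicates. THRSP mRNA by TaqMan qRT-PCR normalised to ACTB, GAPDH, POLR2A; bidirectional fit versus DMSO.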

[7] = read-out: Cellular tumor antigen p53 (Homo sapiens) (UniProt P04637); test: LTEA_HepaRG_TP53: Life Technologies and Expression Analysis (LTEA) Assay for Tumor Protein P53 (TP53) using HepaRG (AID 2283537); conditions: mRNA level, 48 h; actives raise or lower the signal
Method in brief: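 TP53 transcript measured by qRT-PCR, normalized to three housekeeping genes, after 48 h treatment of human HepaRG cultures with chemicals from 100 uM downward in half-log steps (0.5% DMSO vehicle, serum-free induction medium). Up- or down-regulation fitted against DMSO.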

[8] = read-out: UDP glucuronosyltransferase (UGT1A1), UGT1A1 (gene 54658); test: LTEA_HepaRG_UGT1A1: Life Technologies and Expression Analysis (LTEA) Assay for UDP glucuronosyltransferase (UGT1A1) using HepaRG (AID 2283538); conditions: mRNA level, 48 h; actives raise or lower the signal
Method in brief: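 HepaRG cells, 0.5% DMSO vehicle, 48 h exposure in serum-free induction medium to 8-point half-log series topping at 100 uM, in duplicate. UGT1A1 mRNA by Fluidigm qRT-PCR, normalized to ACTB/GAPDH/POLR2A; bidirectional fit versus DMSO.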

[9] = read-out: UDP glucuronosyltransferase (UGT1A6), UGT1A6 (gene 54578); test: LTEA_HepaRG_UGT1A6: Life Technologies and Expression Analysis (LTEA) Assay for UDP glucuronosyltransferase (UGT1A6) using HepaRG (AID 2283539); conditions: mRNA level, 48 h; actives raise or lower the signal
Method in brief: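 Expression was quantified by TaqMan qRT-PCR on Fluidigm arrays with ACTB/GAPDH/POLR2A normalization and bidirectional fitting against 0.5% DMSO. HepaRG cells (~100,000/well) were treated in duplicate for 48 h at eight half-log concentrations up to 100 uM in serum-free induction medium.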

[10] = read-out: X-box binding protein 1 (XBP1), XBP1 (gene 7494); test: LTEA_HepaRG_XBP1: Life Technologies and Expression Analysis (LTEA) Assay for X-box binding protein 1 (XBP1) using HepaRG (AID 2283540); conditions: mRNA level, 48 h; actives raise or lower the signal
Method in brief: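 XBP1 transcript by qRT-PCR (housekeeping-normalized: ACTB, GAPDH, POLR2A) after 48 h chemical treatment of HepaRG cells, 8-point half-log series topping at 100 uM, vehicle 0.5% DMSO. Gain and loss of signal fitted relative to DMSO.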

[11] = LTEA_HepaRG_LDH_cytotoxicity: Cytotoxicity Assessment in the Life Technologies and Expression Analysis (LTEA) Assay (AID 2283563; active = hit-call score of the fitted dose curve at least 0.9, where 1 is the maximum;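 for AC50: LDH activity released into spent culture medium as a marker of cell death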)
Method in brief: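 LDH release into culture medium read after 48 h chemical treatment of HepaRG cells. Duplicate wells, eight-point half-log series topping at 100 uM, 0.5% DMSO vehicle and baseline.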

[12] = TOX21_p53_BLA_p2_viability: Viability Assessment in the Tox21 HCT-116 p53 Agonism Beta-lactamase Assay, Phase 2 (AID 2283591; active = hit-call score of the fitted dose curve at least 0.9, where 1 is the maximum;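 note: compound exposure lasted 16 h at 37 °C; actives lower the ATP signal meaning cytotoxicity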)
Method in brief: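 HCT116 p53-bla cells, 4000/well, dosed after 5 h plating (217-fold dilution of DMSO stocks) and incubated 16 h at 37C. Viability taken as cellular ATP by CellTiter-Glo luminescence after 30 min RT; signal loss marks cytotoxicity.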

[13] = TOX21_p53_BLA_p4_viability: Viability Assessment in the Tox21 HCT-116 p53 Agonism Beta-lactamase Assay, Phase 4 (AID 2283597; active = hit-call score of the fitted dose curve at least 0.9, where 1 is the maximum;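 note: hits lower the luminescence signal meaning cytotoxicity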)
Method in brief: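 Following a 16 h exposure at 37C, the treated HCT116 wells were first read for the FRET ratio. They were then lysed with CellTiter-Glo, and ATP luminescence was recorded after 30 min at room temperature.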

[14] = TOX21_p53_BLA_p3_viability: Viability Assessment in the Tox21 HCT-116 p53 Agonism Beta-lactamase Assay, Phase 3 (AID 2283593; active = hit-call score of the fitted dose curve at least 0.9, where 1 is the maximum;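 note: cells exposed to compound for 16 h before reading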)
Method in brief: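 HCT116 cells, 4000/well, dosed 5 h after plating by pin transfer (217-fold dilution from DMSO stock) and incubated 16 h at 37C, 5% CO2. Viability read as ATP luminescence with CellTiter-Glo after 30 min at room temperature.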

[15] = target: Cellular tumor antigen p53 (Homo sapiens) (UniProt P04637); test: TOX21_p53_BLA_p3_ratio: Tox21 HCT-116 p53 Agonism Beta-lactamase Assay, Ratio, Phase 3 (AID 2283596; active = hit-call score of the fitted dose curve at least 0.9, where 1 is the maximum)
Sequence of Cellular tumor antigen p53 (Homo sapiens) (P04637 whole entry, looked up): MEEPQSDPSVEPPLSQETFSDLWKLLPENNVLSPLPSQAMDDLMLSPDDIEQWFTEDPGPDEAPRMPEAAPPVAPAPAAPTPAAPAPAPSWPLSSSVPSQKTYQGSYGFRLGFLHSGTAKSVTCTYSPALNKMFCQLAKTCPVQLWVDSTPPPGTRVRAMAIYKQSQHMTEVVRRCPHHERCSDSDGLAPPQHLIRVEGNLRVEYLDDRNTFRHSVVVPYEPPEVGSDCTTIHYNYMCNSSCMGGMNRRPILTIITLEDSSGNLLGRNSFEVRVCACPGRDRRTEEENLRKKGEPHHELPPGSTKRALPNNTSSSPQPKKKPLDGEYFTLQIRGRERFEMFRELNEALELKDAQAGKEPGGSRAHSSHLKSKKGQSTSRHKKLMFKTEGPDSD
Method in brief: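 HCT116 p53-bla cells (4000/well) given compound in DMSO (217-fold dilution) after 5 h, incubated 16 h at 37C. CCF4-AM substrate 2 h at room temperature; 460/530 nm emission ratio, gain fitted against DMSO.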

[16] = read-out: sulfotransferase 2A1 (SULT2A1), SULT2A1 (gene 6822); test: LTEA_HepaRG_SULT2A1: Life Technologies and Expression Analysis (LTEA) Assay for sulfotransferase 2A1 (SULT2A1) using HepaRG (AID 2283531); conditions: mRNA level, 48 h; actives raise or lower the signal
Method in brief: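 Expression change of SULT2A1, by qRT-PCR with three housekeeping-gene normalization, was scored bidirectionally versus DMSO. Cells: differentiated HepaRG, dosed in duplicate for 48 h across 8 points, highest 100 µM, half-log dilution, 0.5% DMSO.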

[17] = read-out: Transforming Growth Factor (TGFB1), TGFB1 (gene 7040); test: LTEA_HepaRG_TGFB1: Life Technologies and Expression Analysis (LTEA) Assay for Transforming Growth Factor (TGFB1) Transporter using HepaRG (AID 2283533); conditions: mRNA level, 48 h; actives raise or lower the signal
Method in brief: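 TGFB1 transcript measured by qRT-PCR with normalisation to three housekeeping genes (ACTB, GAPDH, POLR2A); human HepaRG line treated in duplicate for 48 hr with an 8-point series topping at 100 uM, 0.5% DMSO vehicle, bidirectionally fitted.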

[18] = ATG_XTT_Cytotoxicity: Cytotoxicity Assessment in the Attagene TRANS-FACTORIAL HepG2 Assay (AID 2283584; active = hit-call score of the fitted dose curve at least 0.9, where 1 is the maximum)
Method in brief: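 Viability endpoint from XTT after 24 h chemical exposure of reporter-transfected human HepG2 liver cells; signal loss fitted relative to DMSO negative control.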

[19] = target: Cellular tumor antigen p53 (Homo sapiens) (UniProt P04637); test: TOX21_p53_BLA_p2_ratio: Tox21 HCT-116 p53 Agonism Beta-lactamase Assay, Ratio, Phase 2 (AID 2283592; active = hit-call score of the fitted dose curve at least 0.9, where 1 is the maximum)
Method in brief: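 Gain-of-signal p53 agonism was scored from the beta-lactamase FRET ratio (460/530 nm, 405 nm excitation) in HCT116 cells treated 16 h at 37C, 5% CO2, with DMSO serving as negative control and baseline.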

Measured: AC50

Sequence of Signal transducer and activator of transcription 3 (Homo sapiens) (P40763 whole entry, looked up): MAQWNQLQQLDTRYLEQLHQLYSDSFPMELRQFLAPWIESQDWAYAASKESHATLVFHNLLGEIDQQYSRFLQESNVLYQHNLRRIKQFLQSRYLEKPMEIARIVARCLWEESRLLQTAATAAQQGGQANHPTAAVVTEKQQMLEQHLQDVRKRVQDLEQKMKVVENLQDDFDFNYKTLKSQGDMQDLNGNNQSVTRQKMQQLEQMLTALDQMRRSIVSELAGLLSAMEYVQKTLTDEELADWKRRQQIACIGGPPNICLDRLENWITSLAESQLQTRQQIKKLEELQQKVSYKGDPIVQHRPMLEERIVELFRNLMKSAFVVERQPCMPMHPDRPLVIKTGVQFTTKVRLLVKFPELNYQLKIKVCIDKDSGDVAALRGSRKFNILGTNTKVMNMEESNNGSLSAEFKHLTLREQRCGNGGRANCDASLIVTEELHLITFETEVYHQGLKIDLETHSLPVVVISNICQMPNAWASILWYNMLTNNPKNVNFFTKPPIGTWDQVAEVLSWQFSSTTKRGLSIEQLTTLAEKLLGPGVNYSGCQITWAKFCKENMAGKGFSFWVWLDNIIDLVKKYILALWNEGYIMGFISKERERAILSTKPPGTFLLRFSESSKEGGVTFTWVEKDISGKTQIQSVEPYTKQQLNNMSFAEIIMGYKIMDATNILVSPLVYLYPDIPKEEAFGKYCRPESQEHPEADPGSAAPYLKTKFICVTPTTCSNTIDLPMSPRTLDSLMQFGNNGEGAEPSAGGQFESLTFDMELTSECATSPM

CN1CCN(Cc2cc(-c3ccc4[nH]c(=O)oc4c3)co2)[C@@H](c2ccc(F)cc2)C1
not listed: [14] | [15] | [16] | [17] | [18] | [19]
inactive: all other assays above

CCc1c(C(=O)NN2CCCCC2)nn(-c2ccc(Cl)cc2Cl)c1-c1ccc(Br)cc1
active: [3] 36.9 µM | [4] 55.3 µM | TIMP1, TIMP1 (gene 7076) 86.5 µM | [7] 29.8 µM | [8] 58.1 µM | [9] 73.6 µM | [10] 74.9 µM | [11] 61.6 µM | [12] 5.6 µM | [14] 9.14 µM | [13] 2.1 µM
inactive: [1] | [2] | [5] | [6] | [15]

O=C(O)Cc1ccccc1Nc1c(Cl)cccc1Cl
inactive: [2] | [3] | [16] | [4] | [17] | TIMP1, TIMP1 (gene 7076) | [5] | [6] | [7] | [9] | [10] | [11] | [18] | [12] | [15]
active: [8] 6.2 µM | [15] 86 µM | [13] 46.1 µM

Cc1ccc(C(C)C)c(O)c1
inactive: [1] | [2] | [3] | [4] | [17] | TIMP1, TIMP1 (gene 7076) | [5] | [6] | [8] | [9] | [10] | [11] | [18] | [19] | [15] | [13]
active: [12] 66 µM | [13] 60.5 µM
